# About 79,000 compounds went through this panel and 15% of them were active in at least one assay; those are over-represented in the sample as a whole. Values without a mark were called inactive. The source made the active and inactive calls. Rule as the data show it: active = growth inhibition above about 70%; inactive = the rest.
# Tests used:
# [1] = NCI Yeast Anticancer Drug Screen. Data for the wt1 strain (AID 149);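 also: 0% = growth of vehicle-treated wt1 cultures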; conditions: S. cerevisiae wt1 strain (SPY 50644) growth inhibition, active compounds read high
# Summary of the method: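 Vehicle-normalised growth inhibition; strain wt1; compound exposure.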
# [2] = NCI Yeast Anticancer Drug Screen. Data for the rad50EPP+ strain (AID 151);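 also: 0% = growth of vehicle-treated control cultures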; conditions: S. cerevisiae rad50 mutant strain, active compounds read high
# Summary of the method: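 Vehicle-normalised growth inhibition; rad50EPP+ yeast strain, altered in DNA damage repair, compound-treated.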
# [3] = NCI Yeast Anticancer Drug Screen. Data for the rad50 strain (AID 155);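 also: 0% = growth of vehicle-only cultures of the same strain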; conditions: S. cerevisiae rad50 strain growth inhibition, active compounds read high
# Summary of the method: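 A DNA repair-deficient yeast mutant serves as the test organism; compound-induced growth inhibition is calculated against vehicle-treated cells.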
# [4] = NCI Yeast Anticancer Drug Screen. Data for the mec2-1 strain (AID 157); conditions: S. cerevisiae mec2-1 strain, active compounds read high
# Summary of the method: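 Mutant yeast (mec2-1) grown with compound; growth inhibition relative to vehicle control reported.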
# [5] = NCI Yeast Anticancer Drug Screen. Data for the rad14 strain (AID 159);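 also: 0% = growth of vehicle-treated control cultures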; conditions: S. cerevisiae rad14 strain growth inhibition, active compounds read high
# Summary of the method: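 Vehicle-treated cultures served as the baseline for growth inhibition of a DNA repair-mutant yeast strain exposed to each compound.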
# [6] = NCI Yeast Anticancer Drug Screen. Data for the sgs1 mgt1 strain (AID 161);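 also: 0% = growth of cultures given vehicle only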; conditions: S. cerevisiae sgs1 mgt1 strain, active compounds read high
# Summary of the method: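 This yeast growth screen uses a strain with defined DNA-repair lesions; compound-treated growth is compared with vehicle-treated growth.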
# [7] = NCI Yeast Anticancer Drug Screen. Data for the CLN2oe strain (AID 163);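 also: 0% = growth of vehicle-only control cultures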; conditions: S. cerevisiae CLN2oe strain, active compounds read high
# Summary of the method: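 Compounds are applied to yeast harbouring a defined cell-cycle control change; reduced growth compared with vehicle-treated controls gives the value.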
# [8] = NCI Yeast Anticancer Drug Screen. Data for the cln2 rad14 strain (AID 165);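 also: 0% = growth equal to vehicle treated cultures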; conditions: S. cerevisiae cln2 rad14 strain, active compounds read high
# Summary of the method: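 Readout is yeast growth inhibition versus vehicle-treated controls, using a strain with cln2 and rad14 alterations exposed to compound.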
# [9] = NCI Yeast Anticancer Drug Screen. Data for the bub3 strain (AID 167); conditions: S. cerevisiae bub3 mutant strain, active compounds read high
# Summary of the method: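 Inhibition values come from growth of compound-treated mutant yeast normalised to vehicle-treated controls.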
# [10] = NCI Yeast Anticancer Drug Screen. Data for the wt2 strain (AID 169);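 also: 0% = growth of vehicle-treated yeast cultures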; conditions: S. cerevisiae wt2 strain growth inhibition, active compounds read high
# Summary of the method: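 Against vehicle-treated controls, the growth of yeast exposed to each compound was compared, and the inhibition was recorded.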
# [11] = NCI Yeast Anticancer Drug Screen. Data for the sgs1 strain (AID 173);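 also: 0% = growth of vehicle-only control cultures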; conditions: S. cerevisiae sgs1 mutant, active compounds read high
# Summary of the method: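 Each compound was added to cultures of the altered yeast strain. Growth was recorded, and inhibition was derived by comparison with vehicle controls.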
# [12] = NCI Yeast Anticancer Drug Screen. Data for the mlh1 rad18 strain (AID 175); conditions: S. cerevisiae mlh1 rad18 strain growth inhibition, active compounds read high
# Summary of the method: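 Genetically defined yeast (DNA repair-deficient) exposed to compounds; growth inhibition determined relative to vehicle.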
# [13] = NCI Yeast Anticancer Drug Screen. Data for the rad18 strain (AID 177); conditions: S. cerevisiae rad18 mutant growth inhibition, active compounds read high
# Summary of the method: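 Vehicle-treated cultures served as the baseline for scoring compound-induced growth inhibition in DNA-repair-mutant yeast.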
# [14] = at 5.0 µM (retest, dose inferred, filed as 0.5)
# [15] = at 50.0 µM (retest, dose inferred, filed as 5.0)
smiles,measurement,setting,value
COC(=O)C1(N2CCOCC2)CCC([C@@H](c2ccccc2)C(C)[N+](=O)[O-])C1 (stereo partly drawn),growth inhibition,[1]; at 1.2 µM,-3%
same,growth inhibition,[1]; at 3.7 µM,-2%
same,growth inhibition,[1]; at 11.0 µM,-2%
same,growth inhibition,[1]; at 33.0 µM,-3%
same,growth inhibition,[1]; at 100.0 µM,4%
same,growth inhibition,[2]; at 1.2 µM,2%
same,growth inhibition,[2]; at 3.7 µM,3%
same,growth inhibition,[2]; at 11.0 µM,15%
same,growth inhibition,[2]; at 33.0 µM,54%
same,growth inhibition,[2]; at 100.0 µM,86% (active)
same,growth inhibition,[3]; at 1.2 µM,0%
same,growth inhibition,[3]; at 3.7 µM,2%
same,growth inhibition,[3]; [14],11%
same,growth inhibition,[3]; at 11.0 µM,17%
same,growth inhibition,[3]; at 33.0 µM,43%
same,growth inhibition,[3]; [15],-3%
same,growth inhibition,[3]; at 50.0 µM,57.2%
same,growth inhibition,[3]; at 100.0 µM,94% (active)
same,growth inhibition,[4]; at 1.2 µM,-3%
same,growth inhibition,[4]; at 3.7 µM,1%
same,growth inhibition,[4]; [14],0%
same,growth inhibition,[4]; at 11.0 µM,4%
same,growth inhibition,[4]; at 33.0 µM,4%
same,growth inhibition,[4]; [15],2%
same,growth inhibition,[4]; at 50.0 µM,26.4%
same,growth inhibition,[4]; at 100.0 µM,34%
same,growth inhibition,[5]; at 1.2 µM,1%
same,growth inhibition,[5]; at 3.7 µM,1%
same,growth inhibition,[5]; at 11.0 µM,6%
same,growth inhibition,[5]; at 33.0 µM,9%
same,growth inhibition,[5]; at 100.0 µM,39%
same,growth inhibition,[6]; [14],0%
same,growth inhibition,[6]; [15],-2%
same,growth inhibition,[6]; at 50.0 µM,20.6%
same,growth inhibition,[7]; at 1.2 µM,-9%
same,growth inhibition,[7]; at 3.7 µM,-4%
same,growth inhibition,[7]; at 11.0 µM,-10%
same,growth inhibition,[7]; at 33.0 µM,-3%
same,growth inhibition,[7]; at 100.0 µM,9%
same,growth inhibition,[8]; [14],-1%
same,growth inhibition,[8]; [15],-2%
same,growth inhibition,[8]; at 50.0 µM,8.15%
same,growth inhibition,[9]; at 1.2 µM,-1%
same,growth inhibition,[9]; at 3.7 µM,-12%
same,growth inhibition,[9]; [14],1%
same,growth inhibition,[9]; at 11.0 µM,-8%
same,growth inhibition,[9]; at 33.0 µM,-13%
same,growth inhibition,[9]; [15],-29%
same,growth inhibition,[9]; at 50.0 µM,-2.55%
same,growth inhibition,[9]; at 100.0 µM,24%
same,growth inhibition,[10]; at 1.2 µM,-2%
same,growth inhibition,[10]; at 3.7 µM,-3%
same,growth inhibition,[10]; at 11.0 µM,-4%
same,growth inhibition,[10]; at 33.0 µM,-4%
same,growth inhibition,[10]; at 100.0 µM,11%
same,growth inhibition,[11]; at 1.2 µM,-1%
same,growth inhibition,[11]; at 3.7 µM,-1%
same,growth inhibition,[11]; at 11.0 µM,1%
same,growth inhibition,[11]; at 33.0 µM,7%
same,growth inhibition,[11]; at 100.0 µM,49%
same,growth inhibition,[12]; [14],3%
same,growth inhibition,[12]; [15],3%
same,growth inhibition,[12]; at 50.0 µM,27.5%
same,growth inhibition,[13]; at 1.2 µM,1%
same,growth inhibition,[13]; at 3.7 µM,2%
same,growth inhibition,[13]; at 11.0 µM,6%
same,growth inhibition,[13]; at 33.0 µM,14%
same,growth inhibition,[13]; at 100.0 µM,82% (active)

# Reference: PubChem BioAssay (NCI)
